C diff HTS = inhibitors of Clostridium difficile growth; Clostridium difficile clinical isolate growth, OD600, 24 h; active compounds read low; growth activity, negative = inhibition, % at 16 µg/mL (by protocol); hit rate 0.25% among 86,000; AID 1259249;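 active = mean growth activity at or below -80% and every replicate also at or below -80%; inconclusive = mean at or below -80% but some replicate above -80%; inactive = mean growth activity above -80%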;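 also: 0% = DMSO wells and -100% = levofloxacin 16 µg/mL wells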
T cruzi growth-1 = blocks T. cruzi growth in NIH3T3 culture | AID 624255 | hit rate 5.9% among 77,000 | inhibition, % at 8.34 µM | T. cruzi beta-gal in NIH3T3, GalScreen luminescence, 90 h;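 active = mean inhibition above about 93%, with at least 55% of replicates each passing it, limit read from the data, passing the limit was not always enough; inconclusive = only one of those two conditions holds; inactive = neither condition holds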
Pf Dd2 growth = inhibitors of Plasmodium falciparum Dd2 growth. hit rate 2.3% among 94,000. P. falciparum Dd2 growth, SYBR Green, 72 h; active compounds read low. activity change, % at 10 µM. AID 1159554; in the data active = activity change below about -80%; inconclusive = no clear call, values can overlap the other calls
T cruzi growth-2 = inhibitors of T. cruzi proliferation. shares compounds with T cruzi growth-1. T. cruzi beta-gal in NIH3T3, GalScreen luminescence, 90 h. inhibition, % at 8.35 µM. hit rate 72% among 5,600. AID 651739;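 active = mean replicate inhibition above about 95% and at least 55% of replicates individually reaching it, limit read from the data; inconclusive = only one of the two criteria is met; inactive = neither criterion is met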
T cruzi growth-3 = inhibitors of T. cruzi proliferation; shares compounds with T cruzi growth-1; T. cruzi beta-gal in NIH3T3, GalScreen luminescence, 90 h; inhibition, % at 2.09 µM; hit rate 21% among 5,600;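 active = mean inhibition above about 95%, with at least 55% of replicates also reaching it, limit read from the data; inconclusive = meets just one of the two conditions; inactive = meets neither condition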;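 also: plate controls were neutral control median for no effect and positive control median for full effect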
NIH3T3 tox = kills mouse NIH/3T3 fibroblasts; cytotoxicity (signal decrease), % at 8.35 µM; shares compounds with T cruzi growth-1; NIH/3T3 viability, CellTiter-Glo ATP luminescence, 90 h; hit rate 14% among 5,600; AID 651742;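 active = mean signal decrease across replicates above about 35% based on untreated-well scatter, with enough replicates individually passing, limit read from the data; inconclusive = no rule stated though some were filed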;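 also: 0% = median of neutral control wells and 100% = median of positive control wells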
3T3 cytotox 2 = cytotoxicity in mouse NIH/3T3 fibroblasts. AID 651744. hit rate 56% among 5,600. NIH/3T3 viability, CellTiter-Glo ATP luminescence, 90 h. inhibition, % at 24.9 µM. shares compounds with T cruzi growth-1;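 active = mean loss of cell viability signal at or above a set limit, and enough replicates individually reaching it; inconclusive = meets only the mean limit or only the replicate share; inactive = meets neither condition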;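 also: 0% = median of neutral control wells and 100% = median of positive control wells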
* hit, by the source's call; ? = inconclusive; . = no result given; ! = not confirmed by another sample. Only some compounds are listed: those with a hit (about 6.7% of all), similar ones and a draw of the others.

SMILES | C diff HTS | T cruzi growth-1 | Pf Dd2 growth | T cruzi growth-2 | T cruzi growth-3 | NIH3T3 tox | 3T3 cytotox 2
O=C(Nc1ccc(F)cc1)N1CCCCN2[C@H](CO)[C@H](c3ccc(C#Cc4ccccn4)cc3)[C@H]2C1 | -7.3 | 79.6 | -69.1 | . | . | . | .
C[C@@H]1CN([C@H](C)CO)S(=O)(=O)c2ccc(C#Cc3ccccc3)cc2O[C@H]1CN(C)C(=O)Cc1ccccn1 | -13.8 | ? | ? | 100.0* | 24.3 | 24.1 | 84.8*
C[C@@H]1CN([C@H](C)CO)C(=O)c2cccc(NC(=O)Nc3ccc4c(c3)OCO4)c2O[C@H]1CN(C)Cc1ccncc1 | 3.0 | 38.4 | 7.5 | . | . | . | .
Cc1ccc(S(=O)(=O)Nc2ccc3c(c2)C(=O)N([C@@H](C)CO)C[C@@H](C)[C@@H](CN(C)S(=O)(=O)c2ccc(Cl)cc2)OCCCC[C@H](C)O3)cc1 | 5.8 | 132.5* | -86.4* | 107.3* | 108.9* | -35.9 | 2.1
COc1ccc2c3c([nH]c2c1)[C@H](CO)N(C(=O)Nc1cccc(F)c1)CC31CN(S(=O)(=O)c2cccc(C)c2)C1 | -0.2 | . | -51.5 | . | . | . | .
COc1ccc(-c2ccc3c(c2)[C@@H]2[C@@H](CCN2C(=O)c2ccncc2)[C@H](CO)N3C)cc1 | 4.3 | ? | -8.8 | 108.4* | 41.6 | -2.1 | 10.1
Cc1ccc(-c2cnc3c(c2)C(=O)N([C@@H](C)CO)C[C@@H](C)[C@H](CN(C)C(=O)CN(C)C)O3)cc1 | 0.3 | . | -6.3 | . | . | . | .
CC(C)CC#Cc1ccc2c(c1)O[C@@H](CN(C)S(C)(=O)=O)[C@H](C)CN([C@@H](C)CO)S2(=O)=O | . | 7.8 | -56.8 | . | . | . | .
COc1ccc(S(=O)(=O)Nc2ccc3c(c2)C(=O)N([C@H](C)CO)C[C@H](C)[C@H](CN(C)C(=O)Nc2ccc(C(F)(F)F)cc2)OCCCC[C@@H](C)O3)cc1 | 22.1 | 108.3* | -41.5 | 104.2* | 58.1 | 21.0 | ?
C/C=C/c1ccc2c(c1)O[C@@H](CN(C)C(=O)Nc1cccc(F)c1)[C@H](C)CN([C@@H](C)CO)S2(=O)=O | -2.8 | 96.6* | 0.8 | 83.6 | 34.8 | 19.4 | 62.9*
O=C(NC1CCC1)[C@@H]1[C@@H](CO)[C@@H]2Cn3c(ccc(-c4ccc(F)cc4)c3=O)[C@H]1N2Cc1cocn1 | 1.9 | . | 11.7 | . | . | . | .
CCCNC(=O)N1[C@H](CO)[C@@H]2c3ccccc3N(C(=O)c3ccc(F)cc3)C[C@@H]21 | -3.1 | 16.6 | -26.6 | . | . | . | .
C[C@@H]1CN([C@H](C)CO)S(=O)(=O)c2ccc(C#CCC3CCCC3)cc2O[C@H]1CN(C)C(=O)CN(C)C | 1.5 | 113.3 | -65.0 | . | . | . | .
C[C@H](CO)N1C[C@H](C)[C@H](CN(C)S(=O)(=O)c2ccc(Cl)cc2)Oc2c(NC(=O)CCCCCC(=O)Nc3ccccc3N)cccc2C1=O | -3.2 | 106.2* | -81.0* | 113.7* | 76.5 | 20.8 | 7.9
C[C@@H]1CN([C@@H](C)CO)C(=O)c2cc(N(C)C)ccc2O[C@@H](C)CCCCO[C@H]1CN(C)Cc1ccc2c(c1)OCO2 | -1.6 | 105.4*! | -7.5 | 22.2 | 4.6 | 8.8 | 6.1
C[C@H](CO)N1C[C@H](C)[C@H](CN(C)C)OCCCC[C@H](C)Oc2ccc(NC(=O)Nc3ccc(F)cc3)cc2C1=O | 2.5 | 58.5 | 13.6 | . | . | . | .
COc1ccc(-c2ccc3c(c2)[C@@H]2[C@@H](CCN2C(=O)c2ccc(F)cc2)[C@@H](CO)N3C)cc1 | 4.5 | 24.1 | -11.1 | . | . | . | .
C[C@@H]1CN([C@H](C)CO)S(=O)(=O)c2ccc(C#Cc3cccnc3)cc2O[C@H]1CN(C)C | -1.3 | 15.7 | -25.0 | . | . | . | .
CC(C)NC(=O)N(C)C[C@@H]1Oc2cc(C#Cc3cccc(F)c3)ccc2S(=O)(=O)N([C@H](C)CO)C[C@@H]1C | -14.8 | 60.9 | -57.1 | . | . | . | .
C[C@H](CO)N1C[C@H](C)[C@H](CN(C)Cc2ccncc2)Oc2cc(C3=CCCC3)ccc2S1(=O)=O | 0.3 | 107.9* | -29.0 | 96.9* | 88.4 | 20.6 | 43.5*
C[C@H](CO)N1C[C@H](C)[C@H](CN(C)C)Oc2ccc(NS(=O)(=O)c3ccccc3)cc2C1=O | -1.2 | -1.4 | 2.4 | . | . | . | .
C[C@@H]1CN([C@H](C)CO)C(=O)c2cccc(NC(=O)NC3CCCCC3)c2O[C@@H]1CN(C)Cc1ccc(Oc2ccccc2)cc1 | -2.1 | 48.5 | -49.3 | . | . | . | .
O=C(CC1CC1)Nc1ccc2c(c1)[C@@H]1C[C@@H](CC(=O)N3CCCCC3)O[C@@H](CO)[C@@H]1O2 | -0.1 | 104.3* | 8.9 | -0.3 | 20.9 | 9.0 | 10.7
Cc1ccc(S(=O)(=O)N[C@@H]2CC[C@@H](CCn3cc(-c4cccc(F)c4)nn3)O[C@@H]2CO)cc1 | 3.9 | -25.3 | 4.7 | . | . | . | .
C[C@@H]1CN([C@H](C)CO)C(=O)c2cc(NS(C)(=O)=O)ccc2O[C@@H](C)CCCCO[C@H]1CN(C)Cc1ccccc1 | 0.1 | 58.1 | 20.5 | . | . | . | .
SMILES | C diff HTS | T cruzi growth-1 | Pf Dd2 growth | T cruzi growth-2 | T cruzi growth-3 | NIH3T3 tox | 3T3 cytotox 2
C[C@@H]1CCCCO[C@@H](CN(C)C(=O)Nc2ccccc2)[C@H](C)CN([C@@H](C)CO)C(=O)c2cc(N(C)C)ccc2O1 | -3.8 | 107.3* | -32.4 | 70.6 | 7.9 | -5.0 | -19.5
COc1cccc(S(=O)(=O)N(C)C[C@H]2OCc3ccccc3-c3c(n(C)c4ccccc34)C(=O)N([C@H](C)CO)C[C@@H]2C)c1 | 3.0 | 62.8 | -55.7 | . | . | . | .
O=C(C[C@@H]1CC[C@H]2[C@@H](COC[C@@H](O)CN2Cc2nccs2)O1)NCc1ccc(Oc2ccccc2)cc1 | -4.0 | . | 3.8 | . | . | . | .
C[C@@H]1CCCCO[C@H](CN(C)C(=O)Nc2ccc3c(c2)OCO3)[C@H](C)CN([C@@H](C)CO)C(=O)c2cc(N(C)C)ccc2O1 | -2.6 | 71.7 | . | . | . | . | .
N#C[C@@H]1[C@H](c2ccc(C#Cc3ccc(F)cc3)cc2)[C@@H](CO)N1C(=O)C1CC1 | -11.6 | 102.8* | -31.7 | 104.5* | 108.0* | 0.5 | 98.0*
CC(C)NC(=O)Nc1ccc2c(c1)C(=O)N([C@H](C)CO)C[C@@H](C)[C@@H](CN(C)Cc1ccc(Cl)c(Cl)c1)O2 | 7.0 | 54.4 | 7.1 | . | . | . | .

Compound activity as filed in PubChem BioAssay.
